# In ChEMBL document CHEMBL3988442, “University of Dundee, Small-Polar-MMV Screening Library” (2021):
# The campaign covered roughly 48,000 compounds. About 13,000 (27%) showed an effect of 50% or more. The list shows a part of the results.
# System: Wolbachia pipientis
# Test: Anti-Wolbachia Cell-Based Screen
# Assay type: functional
# Set-up: scale not given: in the data most compounds retested in dose-response had high values
# Settings: 5 µM
row,SMILES,Percent Effect [%]
1,CN1CCOCC12CCN(c1nncs1)CC2.O=C(O)C(F)(F)F.O=C(O)C(F)(F)F,6.857
2,CC(O)CN1CCC(CN(C)Cc2ccc(C#N)cc2F)CC1 (configuration not stated),-14.31
3,O=C(NC1CC1)[C@@H]1CCO[C@@H]2CCN(C3CCCC3)C[C@H]21,-4.337
4,CC(C)C(C)NC(=O)CCN1C(=O)CCc2cc(F)ccc21 (configuration not stated),-7.908
5,O=C1NCCc2c1sc1ccc(C(=O)N3CC[C@H](CO)[C@H](O)C3)cc21,1.887
6,CCn1c(C2CCN(C(=O)c3cc(Cl)no3)CC2)nn(C)c1=O,81.76
7,O=C(CO)N1C[C@H]2CC[C@@H]1CN(C1Cc3ccccc3C1)C2,-7.791
8,O=C([C@H]1CCCO1)N1CCc2ncnc(NC3CC3)c2CC1,1.456
9,CCc1nccn1C1CCCN(C(=O)c2cc3nc(C)ccc3o2)C1 (configuration not stated),-10.67
10,O=C(O)C(F)(F)F.O=C1CC(c2ccncc2)C2(CCN(C(=O)c3cccc(F)c3)CC2)N1 (configuration not stated),8.556
11,COc1cccc(N2CCN(Cc3ccc4occc4c3)CC2=O)c1,113.8
12,COc1cccc(S(=O)(=O)CCNC(C)Cn2cccn2)c1 (configuration not stated),-1.101
13,COc1ncccc1C(=O)N1CCc2c(ncnc2N2CCOCC2)C1,105
14,CCCOc1cccc(C(=O)N2CCCC(n3cncn3)C2)c1 (configuration not stated),99.87
15,Cn1cc(C2CCCN2C(=O)Cc2coc(-c3ccccc3)n2)cn1 (configuration not stated),-3.572
16,COCc1ccc(C(=O)N2CC[C@@](O)(COC)C(C)(C)C2)o1,3.183
17,Cc1ccc(CN2CCN(c3cc(NCCO)ncn3)CC2CCO)o1 (configuration not stated),-3.553
18,Cc1cc2c(=O)n3c(nc2s1)CCN(C(=O)c1ccncc1)CC3,-15.49
19,CN(C)C(=O)c1cccc(CCNS(=O)(=O)c2ccccc2)c1,19.97
20,Cc1ccccc1CC(C)(C)NC(=O)c1cccc(OCC(N)=O)c1,-9.051
21,CC(C)c1nn(C)c(N(C)C)c1CNCc1cccc(CN(C)C)c1.Cl,-0.8074
22,OCC(O)CSCc1cn(-c2ccc(Cl)c(Cl)c2)nn1 (configuration not stated),-1.515
23,O=C(CCc1cc(Br)cs1)NCCCn1ccnc1,-0.5451
24,CCN1CCN(Cc2c(C3CCCC3)[nH]c3ncccc23)CC1,101.4
25,CCn1c(C2CCNCC2)nn(CCCc2ccccc2)c1=O,0.4782

row,SMILES,Percent Effect [%]
1,CCn1cc(C(=O)N2CCCC(c3nccs3)C2)cn1 (configuration not stated),107.1
2,CN(C)C(=O)c1cc(NC(=O)N2CCCC(C(F)(F)F)C2)ccn1 (configuration not stated),-9.482
3,Cc1ncc(CNC(=O)CCc2cccc(F)c2)c(C2CCCN2C)n1 (configuration not stated),2.906
4,COCCN(C(=O)c1cc(C)no1)c1ccc(C#N)cc1,-3.36
5,CN1CCC(c2cccc(Cc3ccc(F)cc3)n2)CC1,-5.274
6,Cn1nccc1CNC(=O)CCn1nc(C(F)(F)F)c(Cl)c1C1CC1,93.44
7,Cc1nc(N2CCCC2)nc2c1CN(C(C)C)CC2.O=C(O)C(F)(F)F,-22.93
8,Cc1c(Cl)cc(C(=O)N(CCO)Cc2nccn2C)cc1Cl,-0.9396
9,CC1CN(CCC(=O)NCCc2cccnc2)Cc2ccccc2O1 (configuration not stated),11.18
10,CCc1cnc(CN(C(C)=O)C2CCN(CCc3ccccn3)C2)o1 (configuration not stated),119.1
11,COc1cccc(Cn2ncc(N(C)CCc3ccccc3)cc2=O)c1,-17.12
12,CC(C#N)CSc1ccccc1NCC(=O)NC(=O)NC(C)(C)C (configuration not stated),-19.45
13,O=C1COC2(CCN(C(=O)c3cnccn3)CC2)CN1CC1CC1,-3.882
14,Cc1cc(C2CCC2)nc(N(C)Cc2cc(-c3ccccn3)no2)n1,38.25
15,CN(CCO)Cc1cc(Cl)ccc1OCC(O)CN1CCCCCC1 (configuration not stated),92.98
16,COc1ccc(CNC(=O)N2CCCN(CC3CCCCC3)CC2)cn1,-6.571
17,CC1=Nc2c(c(=O)[nH]n2C(C)C)C(c2ccccc2)S1 (configuration not stated),3.045
18,O=C(CCc1ccncc1)NCc1csc(Br)c1,90.69
19,c1ccc(CN2CCC(Nc3ncnc4c3CCNCC4)C2)cc1 (configuration not stated),76.79
20,COCCN1CCCC(Cc2cnc(-c3c(C)nn(C)c3C)cn2)C1 (configuration not stated),161.1
21,CCC1CN(C(=O)COc2ccc(NC(C)=O)cc2)CCO1 (configuration not stated),-18.64
22,CN(C)Cc1cc(C2CCCCN2S(=O)(=O)c2cccc(Cl)c2)nn1C.Cl (configuration not stated),167.4
23,COc1ccc(OCCC(=O)N2CCCC2Cn2cccn2)cc1 (configuration not stated),116.7
24,COCC1c2c(cnn2C)CCN1C(=O)c1cscn1.O=C(O)C(F)(F)F (configuration not stated),127.3
25,CC(=O)N1CCCC2(CN(Cc3ccc(C)s3)CCO2)C1.O=C(O)C(F)(F)F (configuration not stated),0.2205

row,SMILES,Percent Effect [%]
1,COC(=O)C1CCCCN1Cc1cccc(C(=O)NCc2ccco2)c1 (configuration not stated),0.7191
2,O=C(CC1CCN(CCc2ccccc2)CC1)N1CCCOCC1,161.2
3,COc1cccc(CC(=O)N2CCc3ncnc(C)c3CC2)c1,-6.07
4,Cc1cc2c(=O)n(CCSc3ncn[nH]3)cnc2s1,95.33
5,F[C@@H]1CN(Cc2cccnc2)C[C@@H]1OCc1nc2ccccc2[nH]1,10.94
6,c1c(-c2nc(CN3CCOCC3)no2)nnn1CC1CCCCC1,-29.06
7,Cc1c[nH]c(CN(C)c2nc(C3CCCC3)nc3c2cnn3C)n1,-9.015
8,O=C1OCCC1N1CCN(c2cnccn2)CC1 (configuration not stated),-13.03
9,CC(C)CN(Cc1nc2c(cnn2C)c(=O)[nH]1)C(C)C,-8.165
10,CS(=O)(=O)NCC1CCCN(c2ccc(C#N)cn2)C1 (configuration not stated),7.798
11,Cc1nccn1-c1ccc(C(C)NCc2cccn2C)cc1 (configuration not stated),-7.942
12,Cc1cnn(CC(=O)NCC2(O)CCCc3ccccc32)c1 (configuration not stated),-1.481
13,COCCNC(=O)c1nc2c(s1)CCCN2Cc1ccccc1,6.623
14,CNC(=O)[C@@H]1[C@@H](c2ccccc2)CN2CCN(Cc3ccccn3)C[C@H]12,89.14
15,Cl.c1ccc(-c2ccc(C3CNCCO3)nc2)cc1 (configuration not stated),-0.3347
16,c1ccc(CN2CCC(CCNc3ncnc4c3CCNCC4)C2)cc1 (configuration not stated),82.99
17,COc1ccc(C(=O)NCCc2nnc3ccccn23)c(OC)c1,-1.311
18,CC(C)c1cc(C(=O)N2CCc3ccccc3C2C(=O)O)nn1C (configuration not stated),7.9
19,CN(C)S(=O)(=O)c1ccc(OCCNCCn2cccn2)cc1,11.92
20,COc1cc2nc(C)n(CC(=O)O)c(=O)c2cc1OC,17.35
21,CCCc1nc(C(=O)NC(COC)c2ccnn2C)cs1 (configuration not stated),113.9
22,COCC(=O)N1CCC2(CCc3ccc(F)cc32)CC1.Cl,-16.21
23,COCCn1/c(=N/C(=O)C(C)C)sc2cc(Cl)ccc21,4.263
24,COc1ccccc1CNC(=O)C(C)N1CC(n2nc(C)cc2C)C1 (configuration not stated),-6.868
25,CCN1CCCCC1C(=O)N1CCc2onc(-c3ccc(Cl)cc3)c2C1 (configuration not stated),6.805

row,SMILES,Percent Effect [%]
1,CN(Cc1ccco1)C(=O)[C@@]12CNC[C@@H]1CN(C1CCCC1)C2,-1.971
2,Cc1nn(C)c(C)c1C1COCCN1C(=O)CCc1ccccc1 (configuration not stated),95.59
3,CS(=O)(=O)NCCn1ccc(-c2cccs2)n1,-6.394
4,CCOCC1CCN(C(=O)Nc2ccc3c(c2)CCCO3)C1 (configuration not stated),-8.757
5,CC(=O)N1CCOC2(CCN(C(=O)C3CC3)CC2)C1,104.2
6,NC(=O)C1CCN(Cc2cc3c(cc2Br)OCCO3)C1 (configuration not stated),0.4913
7,CS(=O)(=O)N1CCOC2(CCN(c3nccs3)CC2)c2ccccc21,-2.369
8,c1cncc(CNc2ncnc3c2CCN(Cc2ccsc2)CC3)c1,-11.45
9,CN(C)C(=O)CCS(=O)(=O)Cc1ccn(-c2cccc(F)c2)n1,-10.5
10,CC[C@@]1(O)CCN(Cc2cc(C3CCCCC3)no2)C[C@H]1O,5.851
11,CC(=O)CN1CCC2(CC1)c1ccccc1[C@@H](N1CCSCC1)[C@@H]2O,-3.937
12,O=C(O)C(F)(F)F.c1coc(CN2CCn3c(COCC4CC4)nnc3C2)c1,-16.88
13,C1CCC(NCC2(N3CCOCC3)CCSC2)C1 (configuration not stated),-110.3
14,CCOCC1CN(CCOCc2ccccc2)Cc2c1cnn2C (configuration not stated),-3.92
15,O=C(NCC1CC1)[C@H]1C[C@@H]2CCN(CCc3ccccc3)C[C@H]2O1.O=C(O)C(F)(F)F,16.57
16,CC(C)CNC(=O)N1CCC2(CCCO2)C1 (configuration not stated),14.05
17,Cc1ccc(-c2n[nH]cc2CN(Cc2nccn2C)C(C)C)cc1C,-8.138
18,Cc1occc1CN(C)Cc1nc2c(cnn2C)c(=O)[nH]1,0.5275
19,O=C(N1CCCC1)N1CCC2(CC1)CN(c1cccnc1)C(=O)CO2.O=C(O)C(F)(F)F,93.48
20,O=C(O)C(F)(F)F.O=C1[C@H]2CN(S(=O)(=O)c3ccccc3)C[C@H]2CN1Cc1cccnc1,108.5
21,Cn1ccc(C(=O)NCc2ccc(N3CCCC3)nc2)cc1=O,-7.824
22,CCOc1ccc(Cl)c(C(=O)N2CCN(c3ccncc3)CC2)n1,119.1
